# Laboratory results as given in ChEMBL document CHEMBL3988442, “University of Dundee, Small-Polar-MMV Screening Library” (2021).
# Among all 48,000 compounds or so, about 13,000 (27%) showed an effect of 50% or more. Some of the results follow.
# Test system: Wolbachia pipientis
# Assay: Anti-Wolbachia Cell-Based Screen
# Assay type: functional
# Design: scale not given: in the data most compounds retested in dose-response had high values
# Settings: 5 µM
row,Compound,Percent Effect
1,O=C(Nc1cc(-c2cccnc2)no1)C1CCCCC1,-34.68%
2,N#Cc1cccc(S(=O)(=O)NC2CCN(CC(F)(F)F)C2)c1 (stereo not drawn),11.74%
3,CC(=O)N1CCC(NC(=O)CN2CCCc3c(C)ccc(F)c32)CC1,97.89%
4,CCC(C#N)NC(=O)COC1CCCCC1 (stereo not drawn),0.5871%
5,Cc1cc(C(=O)N2CC[C@H]3[C@H](C[C@@H](CN4CCCC4)N3C)C2)c(C)o1.O=C(O)C(F)(F)F.O=C(O)C(F)(F)F,132.6%
6,Cc1ncncc1C(=O)Nc1cnn(CC(=O)NC2CCCC2)c1,0.1635%
7,COc1ccc(C(=O)N(C)Cc2nnc3ccccn23)cc1,104.5%
8,Cc1n[nH]c(CCC(=O)N2CCOC(Cc3ccc(F)cc3)C2)c1C (stereo not drawn),14.83%
9,O=C(NCC1CC1)[C@@H]1CC[C@@H]2[C@@H](CCN2Cc2ccc(F)c(F)c2)O1.O=C(O)C(F)(F)F,110.1%
10,CCCOc1cc(C)c2c(c1C)C[C@H]([C@H](C)C(=O)O)CC2,-9.304%
11,O=C1NCCCC12CCN(S(=O)(=O)N1CCOCC1)C2 (stereo not drawn),-15.95%
12,CCOC(C)c1nc(Cn2cc(C)cn2)cs1 (stereo not drawn),-10.7%
13,Cc1cnc(NCc2cnn(C)c2)nc1-c1cnn(C)c1,107.4%
14,CN1CC2(CCN(C(=O)c3ccc4nccnc4c3)CC2)CC1=O,-6.042%
15,CCNC(=O)NC1CCCN(c2ccc(C)cc2)C1=O (stereo not drawn),-8.82%
16,CN(C)C(=O)c1cc2ncc(C(=O)NC3CC3)cc2n1C,122.1%
17,COCCOc1ccc(CNc2cnc3ccccc3n2)cn1,132.7%
18,Cc1cc(N2CCC(NS(C)(=O)=O)CC2)nc(C(C)C)n1,66.62%
19,CCN(CC)C(=O)CCNC(=O)N1CCC(c2ccccc2)C1 (stereo not drawn),4.092%
20,COCC(O)CN(C)c1ccnc2cc(F)ccc12 (stereo not drawn),83.56%
21,COC1CCCN(C(=O)NCCCF)C1 (stereo not drawn),5.737%
22,CN(Cc1cccs1)C(=O)CS(=O)(=O)Cc1ccc(Cl)c(Cl)c1,0.1099%
23,CNc1cncc(C2CCCN2C(=O)c2ccc3oc(C)cc3c2)n1 (stereo not drawn),6.468%
24,CN1CC(NC(=O)CCOc2cccc(Cl)c2)CC1=O (stereo not drawn),-1.154%
25,Cc1ccc(C(=O)N2CCC3(CC2)CC(NC(=O)C(C)C)CO3)cc1 (stereo not drawn),-11.34%
26,CCN1CCN(c2ccc(F)cc2C(C)NCc2ccnn2C)CC1 (stereo not drawn),-1.019%
27,N#Cc1cccc(CN2CC[C@@H]3CO[C@@H](CN4CCCC4)[C@@H]3C2)c1.O=C(O)C(F)(F)F.O=C(O)C(F)(F)F,-0.4401%

row,Compound,Percent Effect
1,CS(=O)(=O)CC(=O)N1C[C@H]2CCC[C@@]2(COc2ccccn2)C1.O=C(O)C(F)(F)F,109.7%
2,c1csc(-c2nc(CN3CCOC(Cn4cncn4)C3)co2)c1 (stereo not drawn),1.427%
3,COc1cccc(CN2CCc3nc(C(=O)NCC(C)C)sc3CC2)c1.O=C(O)C(F)(F)F,3.655%
4,Cc1cnc(C)c(N2CCN(CCCc3ccncc3)CC2)n1,-5.646%
5,COc1cccc(COCC(=O)NC2CCN(CC(N)=O)CC2)c1,5.2%
6,CN(CCC(O)c1ccccc1)Cc1nc(-c2ccccc2)no1 (stereo not drawn),118.9%
7,O=c1c2ccccc2ncn1Cc1cc(C2CC2)[nH]n1,98.49%
8,CCOc1ncccc1NC(=O)N1CCCC1c1cc(C)no1 (stereo not drawn),4.545%
9,CCOCCC(=O)NCc1ccnc(NC2CC2)c1,-81.15%
10,O=C(c1cccc2c1OCO2)N1CCCC1Cn1cccn1 (stereo not drawn),-0.6849%
11,O=C(NCCn1ccnc1)c1ccn(-c2cccc(F)c2)n1,3.245%
12,CCOCCCC(=O)NCc1ccnc(N2CCN(C)CC2)c1,8.829%
13,O=C1[C@H]2CC[C@H](CN(C3CSCCSC3)C2)N1Cc1cscn1,1.539%
14,Cc1sc(NC(=O)CN2CCCC(c3ncc[nH]3)C2)c(C)c1C (stereo not drawn),13.59%
15,Cc1cccc(CN2C(=O)CC[C@@H]3[C@H]2CCN3Cc2nccn2C)n1.O=C(O)C(F)(F)F.O=C(O)C(F)(F)F.O=C(O)C(F)(F)F,16.26%
16,CSC(C)C(=O)NCc1ccc(-n2cncn2)nc1 (stereo not drawn),-9.599%
17,COCCc1noc(CN2C(=O)OC[C@@H]2C(C)C)n1,-4.227%
18,CCS(=O)(=O)N1CCC2(CCN(Cc3cccc(OC)c3)CC2)CC1.O=C(O)C(F)(F)F,-27.27%
19,COc1cccc(CC(=O)N2CCN(c3cccc(C)c3)C(C)C2)c1 (stereo not drawn),0.04468%
20,Cc1noc(C)c1CN(C)Cc1csc(-c2ccccc2F)n1,6.793%
21,N[C@@H]1CCCN(C(=O)Cc2c[nH]c3ccccc23)[C@H]1c1ccccc1F,92.02%
22,Cc1cccc(CN2CCc3[nH]nc(C(=O)N(C)C)c3C2)n1.O=C(O)C(F)(F)F,-6.855%
23,O=C(CN(Cc1ccco1)C1CC1)Nc1ccc(Br)cn1,5.807%
24,COCCO[C@@H]1CCN(C(=O)c2ccc[nH]2)[C@H]1Cc1cnn(C)c1,-18.74%
25,Cc1cccc(C(C(=O)NCCCc2nnc3ccccn23)N(C)C)c1 (stereo not drawn),-0.5328%
26,CCc1cnc(CN(C)C2CCN(Cc3nnc(C4CC4)n3C)C2)o1 (stereo not drawn),100.6%
